Source: ChEMBL document CHEMBL1201862, “PubChem BioAssay data set” (2004)
The whole screen tested about 400,000 compounds, of which about 2,100 (0.53%) were called active. About 14% were inconclusive and are not listed. No rule for the calls is given here. What follows is part of a selection rich in actives, with near analogues and random picks from the rest.

biological target: Ataxin-2 (Homo sapiens) (UniProt Q99700); test: qHTS for Inhibitors of ATXN expression.; type: functional
Sequence (Q99700 whole entry): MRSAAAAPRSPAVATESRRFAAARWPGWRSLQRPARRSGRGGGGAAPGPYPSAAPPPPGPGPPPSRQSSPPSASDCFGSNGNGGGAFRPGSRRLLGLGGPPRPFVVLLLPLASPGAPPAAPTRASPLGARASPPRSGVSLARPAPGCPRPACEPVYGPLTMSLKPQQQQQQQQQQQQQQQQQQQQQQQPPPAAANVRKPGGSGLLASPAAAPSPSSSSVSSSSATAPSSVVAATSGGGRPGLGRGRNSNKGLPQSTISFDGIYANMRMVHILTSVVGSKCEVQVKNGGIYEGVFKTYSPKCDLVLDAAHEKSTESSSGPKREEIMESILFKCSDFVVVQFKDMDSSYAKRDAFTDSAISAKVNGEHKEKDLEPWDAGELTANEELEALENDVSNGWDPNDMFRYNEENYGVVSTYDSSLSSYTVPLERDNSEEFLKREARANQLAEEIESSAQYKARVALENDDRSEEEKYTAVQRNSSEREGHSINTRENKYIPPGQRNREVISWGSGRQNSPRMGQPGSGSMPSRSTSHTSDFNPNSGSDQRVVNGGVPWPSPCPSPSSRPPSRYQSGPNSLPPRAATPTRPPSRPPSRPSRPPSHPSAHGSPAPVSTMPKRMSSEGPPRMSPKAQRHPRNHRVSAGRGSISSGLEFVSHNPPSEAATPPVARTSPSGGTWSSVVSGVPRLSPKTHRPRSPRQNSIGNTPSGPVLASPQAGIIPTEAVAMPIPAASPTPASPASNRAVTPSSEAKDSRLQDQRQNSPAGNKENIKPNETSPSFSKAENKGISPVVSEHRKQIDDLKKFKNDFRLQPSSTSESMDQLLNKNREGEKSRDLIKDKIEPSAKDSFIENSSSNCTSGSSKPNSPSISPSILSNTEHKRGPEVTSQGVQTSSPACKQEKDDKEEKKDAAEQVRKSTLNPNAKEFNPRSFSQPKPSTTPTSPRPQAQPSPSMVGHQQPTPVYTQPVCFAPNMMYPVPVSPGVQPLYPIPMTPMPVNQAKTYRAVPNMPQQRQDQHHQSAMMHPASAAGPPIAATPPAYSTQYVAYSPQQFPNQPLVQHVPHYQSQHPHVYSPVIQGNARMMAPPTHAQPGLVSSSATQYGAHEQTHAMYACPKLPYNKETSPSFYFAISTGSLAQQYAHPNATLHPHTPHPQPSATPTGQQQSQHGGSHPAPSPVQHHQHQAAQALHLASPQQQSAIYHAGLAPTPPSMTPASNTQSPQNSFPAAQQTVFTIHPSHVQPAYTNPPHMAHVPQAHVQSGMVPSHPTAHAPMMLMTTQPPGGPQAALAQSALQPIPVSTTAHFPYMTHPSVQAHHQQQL

Row | Structure (SMILES) | Potency
1 | COc1ccccc1C1C2=C(CCCC2=O)N(CC(=O)O)C2=C1C(=O)CCC2 | inactive
2 | CCCCc1ccc(Nc2nc(O)cc(CCC)n2)cc1 | 39.8 µM (active)
3 | Cc1ccc(C)c(OCC(O)CN2CCC(Cc3ccccc3)CC2)c1 (centres undefined) | 39.8 µM (active)
4 | Cc1ccccc1-c1nnn(CC(=O)Nc2ccc3c(c2)OCO3)n1 | inactive
5 | Cc1ccc(NC(=O)Cc2nc(-c3c[nH]c(C(=O)N4CCCC4)c3)cs2)c(C)c1 | inactive
6 | N#CC(C#N)=Cc1cnc(O)c(C#N)c1Nc1ccccc1 | inactive
7 | O=c1cc(CN2CCN(S(=O)(=O)c3ccc4c(c3)OCCO4)CC2)c2ccc(O)cc2o1 | inactive
8 | COCC(=O)N1CCC(n2nccc2NC(=O)CCOc2ccccc2)CC1 | inactive
9 | O=C(O)/C=C/C(=O)NNc1ccc([N+](=O)[O-])cc1 | 13.4 µM (active)
10 | CCO/C=C1/C(=O)N(c2ccc(OC)cc2)C(=O)c2ccccc21 | inactive
11 | CC(NS(=O)(=O)c1ccc(Cl)c(Cl)c1)C(=O)OCC(=O)Nc1ccc2c(c1)OCO2 (centres undefined) | inactive
12 | CN(C)c1cccc(C(=O)OCc2cc(=O)oc3cc(O)ccc23)c1 | inactive
13 | CCn1c2ccccc2c2cc(CN3CCOc4ccc(C(O)c5cccnc5)cc4C3)ccc21 (centres undefined) | 31.6 µM (active)
14 | Oc1ccc(/C=C/c2ccnc3ccccc23)cc1 | inactive
15 | COc1cccc(/C=C/C(=O)c2ccc(NC3=NCCCS3)cc2)c1 | 39.8 µM (active)
16 | CC(=O)Nc1nc2n(n1)C(c1ccc(F)cc1)C=C(c1ccccc1)N2 (centres undefined) | inactive
17 | OCCC1CN(C2CCN(c3ccccc3F)CC2)CCN1Cc1ccccc1 (centres undefined) | inactive
18 | COc1cc(S(=O)(=O)Nc2ccc3c(c2)C(=O)N(C)C3=O)ccc1NC(C)=O | inactive
19 | O=C(Oc1ccc(OC(=O)C2CCC2)cc1)C1CCC1 | inactive
20 | CC1CCCCN1CCCNC(=O)c1[nH]c2ccccc2c1Sc1ccc(Cl)cc1 (centres undefined) | 39.8 µM (active)
21 | O=C(N/N=C/c1ccc([N+](=O)[O-])o1)c1cc2ccccc2o1 | 10 µM (active)
22 | O=C(O)c1cccc(-n2cccc2/C=C2/NC(=O)N(c3ccc(Cl)cc3)C2=O)c1 | inactive
23 | CC(=O)Oc1cc2oc(=O)cc(C)c2cc1Cl | inactive
24 | O=C(NNc1ccccc1)/C(=C\c1cccnc1)NC(=O)c1ccccc1 | inactive
25 | Cc1ccc(-n2c(N)c(C(=O)Nc3c(C)n(C)n(-c4ccccc4)c3=O)c3nc4ccccc4nc32)cc1 | 21.2 µM (active)
26 | Cc1ccc2nc(N3CCN(C)CC3)c(C=O)c(=O)n2c1 | inactive

Row | Structure (SMILES) | Potency
27 | CC(=O)c1ccc(S(=O)(=O)NCCC(=O)N2CCN(c3ccccn3)CC2)cc1 | inactive
28 | Cc1cc(C)c(OCCN2CCOCC2)c(Cl)c1 | inactive
29 | CCn1c2ccccc2c2nc3cc(C(=O)O)ccc3nc21 | inactive
30 | Cc1ccc(NC(=O)c2ccc(Nc3c([N+](=O)[O-])cc([N+](=O)[O-])cc3[N+](=O)[O-])cc2)cc1 | 15.8 µM (active)
31 | CCC(C)NC(=O)c1cc2c(=O)n3cccc(C)c3nc2s1 (centres undefined) | inactive
32 | CCCCc1c(-c2ccc(F)cc2)ncn1CCc1ccccc1OC | 31.6 µM (active)
33 | COc1ccccc1CCNC(=O)CCNS(=O)(=O)c1ccc(NC(C)=O)cc1 | inactive
34 | Cc1ccc(-c2ocnc2C(=O)Nc2nc(C)cs2)cc1 | inactive
35 | CCOCCCn1/c(=N/C(C)=O)c(C(=O)OCC)cc2c(=O)n3ccccc3nc21 | inactive
36 | O=C(C=Cc1ccccn1)c1ccccc1O | 39.8 µM (active)
37 | CC[n+]1c(/C=C2/C=C(C)CC(C)(C)C2)sc2ccc(OC)cc21 | 39.8 µM (active)
38 | CN(C)c1ccc(/C=N/CCc2ccc(S(N)(=O)=O)cc2)cc1 | inactive
39 | CCn1nc(NC(=O)COC)c2cc3cc(C)ccc3nc21 | inactive
40 | Cc1cc2c(cc1C)CSC(c1c(O)ccc3ccccc13)SC2 | 35.5 µM (active)
41 | C=C1C(=O)OC2C=C(CO)C3OC3C3OC3(C)CC(OC(=O)/C(=C/C)COC(C)=O)C12 (centres undefined) | 16.8 µM (active)
42 | CC1CCc2nc(/C(C#N)=C/c3cccnc3)sc2C1 (centres undefined) | inactive
43 | CNC(=O)COC(=O)c1c2c(nc3ccccc13)CCC2 | inactive
44 | CCOc1ccc(C(=O)CCN2CCOCC2)cc1 | 39.8 µM (active)
45 | OC(c1cccc(Cl)c1)c1nc(-c2ccc(Oc3ccccc3)cc2)c[nH]1 (centres undefined) | 39.8 µM (active)
46 | COc1ccc(NC(=O)NS(=O)(=O)c2ccc(C)cc2)cn1 | inactive
47 | CCOc1ccc(C2C=C(c3cccc(OC)c3)Nc3nnnn32)cc1 (centres undefined) | inactive
48 | CCCn1/c(=N\C(C)=O)c(C(=O)OCC)cc2c(=O)n3ccccc3nc21 | inactive
49 | O=C(CCl)Nc1cccc(-c2cnc3ccccc3n2)c1 | 3.98 µM (active)
50 | Nc1nc(-c2sc3nc4c(cc3c2N)CCCC4)nc(N2CCOCC2)n1 | inactive
51 | CS(=O)(=O)c1ccc(C(=O)OCc2nnc(-c3ccc(Cl)cc3)o2)cc1[N+](=O)[O-] | 28.2 µM (active)
52 | Cc1cc(-n2c(=O)c(C#N)cc3c(=O)n4ccccc4nc32)no1 | inactive

Row | Structure (SMILES) | Potency
53 | CSc1c(CC(=O)NCCCO)n(Cc2ccccc2)c2ccccc12 | inactive
54 | C=CCN1C=C/C(=C\C=C(C#N)C#N)c2ccccc21 | 6.7 µM (active)
55 | O=C(OCCN1C(=O)c2cccc3c(N4CCOCC4)ccc(c23)C1=O)c1ccccc1Cl | inactive
56 | CCn1nc(NC(=O)c2ccco2)c2cc3cc(C)ccc3nc21 | inactive
57 | COc1ccc(Cc2c(-c3ccco3)nc3ccc(Br)cn23)c(C)c1 | 20 µM (active)
58 | C=CCn1cc(/C=C/c2cc[n+](C)cc2)c2ccccc21 | inactive
59 | Oc1ccc(N=Nc2n[nH]c(-c3ccc(Cl)cc3)n2)cc1 | 35.5 µM (active)
60 | O=C(c1ccco1)[C@@H]1[C@@H]2C(=O)N(c3ccc(F)cc3)C(=O)[C@@H]2[C@H]2C=Cc3ccccc3N21 | inactive
61 | CCOC(=O)c1c(NC(=O)COc2ccccc2OCC)sc2c1CC(C)(C)NC2(C)C | 39.8 µM (active)
62 | O=C(N/N=C/c1ccc(O)cc1)Nc1cccc2nsnc12 | inactive
63 | Cc1nc2ccccc2n1/N=C/c1ccc([N+](=O)[O-])s1 | 23.8 µM (active)
64 | Nc1ccccc1SC(C[N+](=O)[O-])c1ccccc1 (centres undefined) | 39.8 µM (active)
65 | O=C1/C(=C\c2cc([N+](=O)[O-])ccc2O)SC(=S)N1Cc1ccc(Cl)cc1 | 35.5 µM (active)
66 | CCCN(CCC)CC(O)Cn1cc(/C=C/C(=O)c2ccc(Br)cc2)c2ccccc21 (centres undefined) | inactive
67 | O=C1CC(c2ccccc2Cl)=NN(c2ncnc3ccccc23)C1=O | inactive
68 | COc1ccccc1Nc1nc(Cl)c(C=O)s1 | inactive
69 | COc1cccc(/C=N/NC(=O)c2c(C)nc3ccc(Cl)cn23)c1OC | inactive
70 | CCN(CC)S(=O)(=O)c1ccc(C(=O)OCCN2C(=O)c3cccc4c(N5CCOCC5)ccc(c34)C2=O)cc1 | inactive
71 | CCn1cc(C(=O)OC)c(=O)c2cc(S(=O)(=O)N(C)C3CCCCC3)ccc21 | inactive
72 | CCN(CC)CCCC(C)n1c2nc(=O)[nH]c(=O)c-2nc2cc(Cl)ccc21 (centres undefined) | inactive
73 | CN(Cc1ccon1)C(=O)CC1C(=O)NCCN1CC(C)(C)C (centres undefined) | inactive
74 | CCS(=O)(=O)c1ccc2oc(SCC(=O)NCCc3ccccc3)nc2c1 | inactive
75 | COCC(C)OC(=O)c1c(N)n(CCCN2CCOCC2)c2nc3ccccc3nc12 (centres undefined) | inactive
76 | O=C(Cc1csc(N2CCOCC2)n1)N/N=C/c1ccccc1C(=O)O | inactive
77 | COc1ccc(OC)c(S(=O)(=O)Nc2ccc3c(c2)OCCO3)c1 | inactive
78 | CC(C)=CCc1c2c(c3occ(-c4ccc(O)cc4)c(=O)c3c1O)C=CC(C)(C)O2 | 25.1 µM (active)

Row | Structure (SMILES) | Potency
79 | COC(=O)c1c(-c2ccc(N(C)C)cc2)sc2ccc(OC)cc12 | inactive
80 | CC(=O)Nc1cc[n+](CC(=O)c2cccc([N+](=O)[O-])c2)cc1 | inactive
81 | Cc1ccc(C)c(OC(C)C(=O)Nc2ccc(S(=O)(=O)Nc3nccs3)cc2)c1 (centres undefined) | inactive
82 | COc1ccc(/C=C2\C(=O)N(c3c(Cl)cc(Cl)cc3Cl)N=C2NC(=O)c2cccc([N+](=O)[O-])c2)cc1 | 22.4 µM (active)
83 | COc1ccc(C2CC(c3ccccc3)=NN2c2ccccc2)c(C(=O)O)c1OC (centres undefined) | inactive
84 | Cc1noc(C)c1COC(=O)c1cc(S(=O)(=O)N2CCOCC2)ccc1F | inactive
85 | Cc1csc(N=Nc2ccc(N(C)C)cc2)[n+]1[O-] | 14.1 µM (active)
86 | N#Cc1ccc(/C=C/C(=O)c2cccnc2)cc1 | 25.1 µM (active)
87 | COc1cccc2cc(C(=O)NCc3ccc(Cl)cc3)c(=O)oc12 | inactive
88 | Cc1ccc(OCC(=O)N2CC(C)OC(C)C2)c([N+](=O)[O-])n1 (centres undefined) | inactive
89 | O=C(NCC1CCN(C(=O)c2ccc([N+](=O)[O-])cc2)CC1)c1ccc([N+](=O)[O-])cc1 | inactive
90 | CC(C)NCC(O)Cn1c2c(c3ccccc31)CCc1c-2cnn1-c1ccccc1 (centres undefined) | 25.1 µM (active)
91 | COc1ccc(Sc2ccc(-c3nc4cnccn4c3NC3CCCCC3)cc2OC)cc1 | inactive
92 | O=[N+]([O-])c1c(NCCCO)cc(SCc2ccco2)c2nonc12 | 31.6 µM (active)
93 | O=C(Nc1cccc(S(=O)(=O)N2CCCCCC2)c1)c1ccc(O)nc1 | inactive
94 | C[C@@H](C[C@@H](O)[C@H](O)C(C)(C)O)[C@@H]1CC[C@]2(C)C3=CC[C@H]4C(C)(C)C(=O)CC[C@]4(C)[C@H]3CC[C@@]12C | 39.8 µM (active)
95 | COC(C/C=C/C(=O)[C@H](C)OCc1ccccc1)OC | 39.8 µM (active)
96 | O=C(CSc1nc2cc(Cl)c(Cl)cc2[nH]1)c1ccc2c(c1)OCO2 | inactive
97 | CCCn1c(=N)n(CC(=O)c2ccc([N+](=O)[O-])cc2)c2ccccc21 | inactive
98 | CCc1ccc(-c2cc(C(=O)NN3CCOCC3)c3ccccc3n2)s1 | inactive
99 | NC(=O)c1ccc(NC(=O)CNC(c2ccccc2)c2ccccc2)cc1 | inactive
100 | COc1ccc2c(Cl)c(C(=O)N/N=C3\CCCC(=O)C3)sc2c1 | inactive
101 | Nc1ccc2[nH]c(-c3ccc(Cl)cc3)nc2c1 | 31.6 µM (active)
102 | Cc1cnc(C(=O)NC(C)CCc2ccccc2)cn1 (centres undefined) | inactive
103 | CCCCc1cc(=O)oc2cc(OCC(=O)Nc3cccnc3)c(Cl)cc12 | inactive
104 | CCOC(=O)C1CCN(C(=O)Nc2ccc3nc(-c4ccco4)c(-c4ccco4)nc3c2)CC1 | inactive
